Screening results: PubChem, National Center for Advancing Translational Sciences (NCATS)
Shiga inhibitor: inhibitors of Shiga toxin in Vero cells. Vero cells, Shiga toxin protein synthesis inhibition reporter. inhibition, % at 38.7 µM. 9.2% of 290,000 active. AID 2315; in the data active = inhibition mostly above about 28%, no sharp cut-off; inactive = mostly below about 43%; note: 0% is about no effect
Sm TGR inh: inhibitors of Schistosoma mansoni thioredoxin glutathione reductase; Q962Y6; purified TGR, DTNB reduction, TNB absorbance 405 nm; Potency, µM (doses to about 114 µM), inactives show top-dose activity change, negative = inhibition, most hits filed as inhibitors; 3% of 360,000 active; AID 485364; note: potency is the fitted concentration of half-maximal effect; % is set by controls: 0 for no effect and ±100 for the full control effect; nearly all actives have a fitted effect of over 60% in size
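First, TGR (20 nM dispensed) and NADPH were mixed with compound. Second, a 15 min room-temperature incubation followed. Third, further NADPH and then DTNB were added to start the reaction. Finally, TNB absorbance was monitored kinetically.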
Giardia FBPA inh: blocks Giardia fructose-bisphosphate aldolase activity; purified Giardia FBPA; Potency, µM (doses to about 59.6 µM), for inactives: top-dose activity, negative = inhibition, hits mostly inhibitors; AID 2451; 0.71% of 290,000 active; note: potency is the fitted concentration of half-maximal effect; % is set by controls: 0 for no effect and ±100 for the full control effect; nearly all actives have a fitted effect of over 55% in size
Target sequence (A8B2U2 whole entry, looked up): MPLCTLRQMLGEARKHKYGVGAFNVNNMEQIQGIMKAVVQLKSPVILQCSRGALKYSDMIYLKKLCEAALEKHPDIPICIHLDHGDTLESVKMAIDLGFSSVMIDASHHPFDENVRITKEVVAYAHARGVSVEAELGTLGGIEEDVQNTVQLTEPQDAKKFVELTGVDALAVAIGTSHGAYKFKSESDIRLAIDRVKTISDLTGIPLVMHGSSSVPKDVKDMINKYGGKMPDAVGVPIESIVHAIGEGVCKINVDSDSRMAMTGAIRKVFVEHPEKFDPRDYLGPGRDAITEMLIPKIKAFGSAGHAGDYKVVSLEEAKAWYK
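40 nM FBPA preincubated 10 min at RT with compound (up to 57.5 uM final), then substrate plus GAPDH/TPI/NAD/arsenate coupling and diaphorase/resazurin added. Fluorescence read after 20 min at RT, 525/598 nm.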
CHX counter: counter-screen for Shiga toxin inhibitors: cycloheximide protein synthesis inhibition; cell reporter, cycloheximide protein synthesis inhibition counterscreen; max response, %; 12% of 300,000 active; in the data active = max response mostly above about 13%, no sharp cut-off; inactive = mostly below about 14%; note: read at 38.3 µM for the half of the compounds with a filed dose; 0% is about no effect
LmPK inhibitor: blocks Leishmania mexicana pyruvate kinase activity; Q27686; purified LmPK, Kinase-Glo ATP luminescence, 1 h; Potency, µM (doses to about 57.5 µM), without a hit: top-dose activity change, negative = inhibition, actives largely listed as inhibitors; 0.37% of 290,000 active; note: potency is the fitted concentration of half-maximal effect; % is set by controls: 0 for no effect and ±100 for the full control effect
Target sequence (Q27686 whole entry, looked up): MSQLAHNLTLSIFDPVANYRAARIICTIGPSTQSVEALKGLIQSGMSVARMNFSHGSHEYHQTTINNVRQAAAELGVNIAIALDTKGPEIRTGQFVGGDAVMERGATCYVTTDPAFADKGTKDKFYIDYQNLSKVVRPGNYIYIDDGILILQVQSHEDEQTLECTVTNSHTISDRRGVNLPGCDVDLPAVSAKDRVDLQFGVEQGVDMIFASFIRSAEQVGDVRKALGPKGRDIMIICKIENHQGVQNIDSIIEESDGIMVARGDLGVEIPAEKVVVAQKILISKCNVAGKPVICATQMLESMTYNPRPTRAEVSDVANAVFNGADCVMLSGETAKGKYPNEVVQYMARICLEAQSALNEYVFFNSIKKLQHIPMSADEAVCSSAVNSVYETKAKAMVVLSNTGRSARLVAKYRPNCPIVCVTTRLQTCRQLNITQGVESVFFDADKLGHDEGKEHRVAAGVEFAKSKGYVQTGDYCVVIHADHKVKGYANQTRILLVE
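0.1 nM LmPK, 0.5 mM PEP, 0.1 mM ADP; 50 mM imidazole pH 7.2, 7 mM MgCl2, 50 mM KCl; 1 h RT. Kinase-Glo luminescence readout, normalized to no-enzyme (full inhibition) and uninhibited wells.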
Tb PYK inh: inhibitors of Trypanosoma brucei pyruvate kinase; 0.12% of 410,000 active; AID 624173; Q57TT1; TbPYK enzyme, Kinase-Glo Plus ATP luminescence, 45 min; Potency, µM (series often up to 76.8 µM), without a hit: at the highest dose activity, negative = inhibition, most hits filed as inhibitors; note: potency is the fitted concentration of half-maximal effect; % is set by controls: 0 for no effect and ±100 for the full control effect; nearly all actives have a fitted effect of over 50% in size
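Activity of T. brucei pyruvate kinase was followed by Kinase-Glo Plus luminescence after the enzyme reacted 45 min at room temperature with 130 uM ADP (final) and substrate. Test compounds were added before ADP at multiple concentrations.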
Numbers without * were called inactive; u = inconclusive; x = not tested or not shown; [ ] = dose if it differs, or a comment. Many of the other results were omitted from the sample, so hits are more common in it than they were. Unless noted, calls come from the whole dose curve; as a rule, active = well fitted curve in the direction sought with a large enough effect; inconclusive = small, poorly fitted or top-dose-only effect, or another doubt; inactive = no such curve, though single readings can be large; an effect the other way counts as inactive or inconclusive.

SMILES | Shiga inhibitor | Sm TGR inh | Giardia FBPA inh | CHX counter | LmPK inhibitor | Tb PYK inh
C/C(=N\O)c1ccc2c(c1)CC(C)O2 (configuration not stated) | 18.9 | 6.9% | -14.9% | 13.3* | -5.6% | 0.5%
O=C(CSc1nc2ccccc2nc1Cc1ccc(Cl)cc1)N1CCN(c2ccccc2F)CC1 | x | 4.8% | x | x | x | -3.3%[15.4 µM]
CCCCC1Cc2[nH][nH]c(=O)c2C(c2ccc(Cl)cc2)O1 (configuration not stated) | x | x | x | x | x | -0.9%
O=C1NC(c2cccs2)Nc2ccccc21 (configuration not stated) | 37.9* | -21.8% | -2.1% | 20.7* | 3.8% | u
O=[N+]([O-])c1cc2no[n+]([O-])c2cc1N1CCCCC1 | x | x | x | x | x | 14.1µM*
CCc1cc(C(=O)N/N=C/c2ccc(O)cc2O)c2ccccc2n1 | -12.6 | -12.9% | x | 2.2 | -10.8% | 0.3%
O=C(O)c1ccccc1C(=O)NNc1ccc(F)cc1F | -16.5 | 12.3% | 4.9% | -5.7 | -8.4% | 5.7%
Cc1nn(-c2ccccc2)c2sc(C(=O)Nc3ccc(Cl)cc3Cl)cc12 | x | -8.0% | x | x | x | 0.1%
Cc1ccc(C)c(N2CCN(C(=O)c3cc4c(=O)oc5ccccc5c4s3)CC2)c1 | x | 89.1µM* | x | x | x | 2.9%
O=c1c2ccccc2nc(N/N=C/c2c(O)ccc3ccccc23)n1O | 52.5* | 1.6% | u | 39.9* | 2.6% | -11.8%
CCCNC(=O)c1cc(Cl)c(NC(=O)C2=C(C)OCCS2)cc1OC | 26.9 | 2.0% | -2.3% | 21.1 | -4.6% | 7.2%
COC(=O)c1sc(-c2ccc(C(C)(C)C)cc2)cc1NC(=O)CCC(=O)O | 64.4* | 1.6% | 12.8% | 27.4* | 4.8% | -3.3%
O=C(Cc1c(F)cccc1Cl)NNC(=O)c1ccncc1 | x | -9.2% | x | x | x | 3.8%
CC(C)c1nnc(NC(=O)COc2ccccc2[N+](=O)[O-])s1 | 96.4* | 16.7% | 3.0% | 19.6* | 0.5% | -1.5%
Nn1c(SCC(=O)NCC2CCCO2)nnc1-c1ccc(OC(F)F)cc1 (configuration not stated) | x | -8.6% | x | x | x | 5.7%
Cc1c(C(O)CN2CCN(Cc3ccc4c(c3)OCO4)CC2)c2ccccc2n1C (configuration not stated) | -13.2 | 28.2µM* | -1.5% | -3.3 | 4.7% | -6.9%
CC1CC(=O)c2cnc(NCc3ccco3)nc2C1 (configuration not stated) | 53.3 | -2.9% | 5.4% | 15.9* | -2.9% | 40.2%
Cc1ccccc1-c1ccc2ncnc(NCCN3CCOCC3)c2c1 | x | x | 0.6% | x | x | x
O=C1c2cccnc2-c2ncccc21 | -6.0 | 1.4% | 0.5% | 2.0 | -4.7% | -8.5%
CC(C)CCNC(=S)Nc1ccc2nc3n(c(=O)c2c1)CCCCC3 | 26.8* | u | -2.3% | 4.9 | 4.3% | -8.2%
CC(Oc1ccccc1)C(=O)OCC(=O)Nc1sccc1C(N)=O (configuration not stated) | x | -6.3% | x | x | x | -1.2%
Cc1ccc(OCC(=O)c2c(N)n(C)c(=O)n(C)c2=O)c([N+](=O)[O-])n1 | x | u | x | x | x | -10.7%
COc1ccc(N(C(=O)c2cc(OC)c(OC)c(OC)c2)S(=O)(=O)c2ccc(C)cc2)cc1 | x | 4.8% | x | x | x | 1.7%
CCOC(=O)c1cccc(Nc2nc(C)cc(C)n2)c1 | 13.2 | -2.1% | 4.1% | 13.8* | -0.6% | -8.9%
CCn1cc(Br)c(-c2nc3ccccc3c(=O)n2N)n1 | 75.4* | 2.7% | 1.8% | 27.3* | 0.7% | -4.4%
SMILES | Shiga inhibitor | Sm TGR inh | Giardia FBPA inh | CHX counter | LmPK inhibitor | Tb PYK inh
Cc1cccc(N/C=C/c2onc(C)c2[N+](=O)[O-])c1 | 89.0* | -0.5% | -0.4% | 31.3* | -4.3% | u
O=C1c2oc3ccccc3c(=O)c2C(c2ccc(Br)cc2)N1c1ccccn1 (configuration not stated) | x | 13.9% | x | x | x | -9.3%
O=C(Nc1cc(-c2nc3ccccc3s2)ccc1Cl)c1cc2ccccc2o1 | x | 1.3% | x | x | x | 1.0%
Cc1ccc(-n2nnc(-c3cc4ccccc4nc3Cl)n2)cc1 | 25.6 | -22.4% | 4.9% | 5.8 | 1.6% | -8.1%
O=S(=O)(c1ccc(N=C2NN=C(c3cc(F)ccc3F)CS2)cc1)N1CCOCC1 | 2.7 | -1.0% | -10.2% | 5.9 | 1.2% | u
Cc1ccc(NC(=O)C2CCN(S(=O)(=O)c3cccc4nonc34)CC2)c(Cl)c1 | x | 1.5% | x | x | x | -4.3%
CC(C)CC(=O)Nc1ccc2oc(-c3cccnc3)nc2c1 | 36.8 | 2.4% | -1.0% | 26.5* | -11.4% | 7.8%
CC1CCCCN1CCCNC(=O)c1sc2ncccc2c1-n1cccc1 (configuration not stated) | x | 4.4% | x | x | x | 3.2%
Cc1ccccc1Nc1ncnc2c1c(-c1ccccc1)cn2-c1ccc(F)cc1 | x | 6.2% | x | x | x | 0.0%
CCCc1ccc(S(=O)(=O)N2CCC(c3nnnn3-c3ccc(OC)cc3)CC2)cc1 | x | -0.6% | x | x | x | 1.7%
Cc1ccccc1Cn1cc(NC(=O)c2nc3ncccn3n2)cn1 | 53.2 | 4.6% | 2.9% | 23.2 | 1.7% | -4.9%
O=C(CNC(=O)c1ccc2c(c1)OCCO2)N/N=C/c1ccc(Cl)cc1 | 2.4 | 1.1% | 6.8% | 11.0 | 2.4% | 3.1%
CN1C(=O)C2(Nc3ccccc3-c3nc4ccccc4n32)c2ccccc21 (configuration not stated) | 6.2 | -0.7% | 7.8% | 7.0 | -2.0% | 4.0%
CCc1ccc(OCc2cnc(Cl)s2)cc1 | 77.7 | 0.8% | 0.2% | 27.5* | -6.4% | 1.6%
Cn1c(=O)c2c(nc(NN=C3CCCCC3)n2C)n(C)c1=O | -23.4 | 12.6µM* | -28.2% | -1.1 | -14.7%[11.5 µM] | -1.7%
Cn1c(/C=C/c2ccccc2[N+](=O)[O-])nc2ccccc2c1=O | 33.4 | 6.2% | -0.7% | 9.2* | -4.0% | -2.8%
CCN1CCCC(Sc2nc3c([nH]2)c(=S)n(C)c(=O)n3C)C1 (configuration not stated) | 8.9 | 39.8µM* | u | -4.2 | -1.2% | 2.4%
CCOc1ccccc1N(C(=O)c1ccco1)C(C(=O)NC1CCCC1)c1cccs1 (configuration not stated) | 1.7 | 5.6% | x | -1.9 | -0.4% | 0.0%
Cc1ccc(OCc2ccc(Br)cc2)c([N+](=O)[O-])n1 | 83.8* | 5.8% | -1.8% | 56.1* | -2.0% | x
O=C(/C=C/NNC(=O)c1ccccc1)c1ccc(Br)cc1 | 70.9* | 0.7% | -6.8% | 46.7* | 5.8% | -8.8%
Cc1occc1C(=O)NCc1ccco1 | 10.4 | -2.9% | 0.0% | -2.1 | -1.8% | -18.4%
COCCn1c(C)cc(C2=NNC(=Nc3ccccc3F)SC2)c1C | 103.8* | -19.7% | -10.5% | 94.8* | 9.7% | u
Clc1ccccc1C1CC(c2ccccc2)=Nc2ccccc2N1 (configuration not stated) | 92.9* | 0.6% | -0.3% | 42.8* | 2.6% | 0.5%
CSc1nc(-c2ccc(Cl)cc2)nn1S(=O)(=O)c1ccccc1 | 33.7 | 0.5% | 6.5% | 10.2 | 3.5% | -2.8%
Cc1ccc(C(C)C)c(OCC(=O)Nc2ccc(O)c(-c3nc4cc(Cl)ccc4o3)c2)c1 | x | -4.7% | x | x | x | -4.4%
CSc1nc2ccc(NC(=O)c3ccc(F)c(F)c3)cc2s1 | 40.5* | 7.8% | -5.8% | 39.4* | -3.7% | -7.1%
CCCC[C@@H](C=O)NC(=O)[C@H](CC(C)C)NC(=O)[C@H](CC(C)C)NC(C)=O | 77.5* | x | 5.6% | 41.9* | x | x
